Screens from PubChem BioAssay.
D2 PAM-1 – potentiates the human D2 dopamine receptor allosterically | DiscoveRx D2 beta-arrestin cells, luminescence, 90 min; 100% = 57 uM dopamine signal | potentiation, % (test concentration not listed) | hit rate 0.23% among 360,000 | AID 624464; in the data active means potentiation above about 50%; inconclusive means mostly about 30% to 49%
Target sequence (P14416 whole entry, looked up): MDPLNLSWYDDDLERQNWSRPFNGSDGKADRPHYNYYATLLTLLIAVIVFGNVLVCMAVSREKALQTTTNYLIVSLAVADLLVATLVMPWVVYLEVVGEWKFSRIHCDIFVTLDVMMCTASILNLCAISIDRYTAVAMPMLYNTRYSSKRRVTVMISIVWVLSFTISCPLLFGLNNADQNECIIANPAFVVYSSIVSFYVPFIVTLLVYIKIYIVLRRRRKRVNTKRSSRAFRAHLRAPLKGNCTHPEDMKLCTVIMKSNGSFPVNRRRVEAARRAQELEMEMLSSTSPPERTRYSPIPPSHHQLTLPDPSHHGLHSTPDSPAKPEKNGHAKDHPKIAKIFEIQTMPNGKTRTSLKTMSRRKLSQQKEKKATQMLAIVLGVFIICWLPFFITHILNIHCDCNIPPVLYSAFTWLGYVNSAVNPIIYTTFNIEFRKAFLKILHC
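PathHunter beta-arrestin assay in DiscoveRx D2 cells. Compounds were added with an EC20 of dopamine (50 nM final) for 90 min at 37 deg C. Luminescence was read 1 h after detection reagent, with 57 uM dopamine as the EC100 control.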
D2 antagonist – D2 dopamine receptor (human) antagonism; HEK293 TREx D2 cells, calcium flux, dopamine EC80; hit rate 2% among 340,000; P14416; inhibition, % at 10 µM; in the data active means inhibition above about 30%; inactive means below that, where a call was filed
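Calcium flux kinetic readout in an inducible HEK293 TREx D2 line plated overnight at 30 C. After 180 s compound exposure, an EC80 dopamine challenge follows with another 180 s kinetic read to detect antagonism.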
D2 ag-1 – activates the human D2 dopamine receptor | hit rate 0.53% among 340,000 | P14416 | HEK293 T-REx D2 cells, calcium flux agonist mode | activation, % at 2 µM;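 active means activation over 3 SD above normal in the single-dose calcium agonist read, cut at about 30% in these data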
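HEK293 Trex D2 cells, tetracycline-induced, o/n 30 C 5% CO2; no-wash Ca dye, RT 30–90 min; 10-cycle baseline, 23 nl cpd added, kinetic Ca read 180 s; agonist hits = positive Ca response.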
D2 ag-2 – agonists of human D2 dopamine receptor (beta-arrestin) | activation, % (concentration not given with the values) | AID 624465 | hit rate 0.084% among 360,000 | P14416 | DiscoveRx PathHunter D2 beta-arrestin, luminescence, 90 min; 100% = 57 uM dopamine signal; in the data active means activation above about 40%; inconclusive means between about 15% and that limit
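DiscoveRx PathHunter D2 beta-arrestin cells (2,100/well) attached overnight, then compound-stimulated 90 min at 37 C in HBSS/10 mM HEPES/0.1% Tween-20 buffer; beta-galactosidase complementation read by luminescence after 1 h at ambient temperature. Dopamine 57 uM final (EC100) as control.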
D2 PAM-2 – positively modulates the human D2 dopamine receptor allosterically; hit rate 0.34% among 340,000; potentiation, % at 10 µM; P14416; HEK293 T-REx D2, calcium flux, EC20 dopamine potentiation; AID 485347;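 active means potentiation over 3 SD above the plate norm, cut at about 30% in these data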
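Primary screen. Calcium kinetics in induced HEK293 T-REx D2 cells: compound pre-addition 180 s, EC20 dopamine, 180 s more.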
A number is an active result. A selection: hits, their analogues and other compounds. The true share with any hit is near 2.4%.

`c1ccc2oc(CCc3nc4ccccc4o3)nc2c1` gave D2 PAM-1 inactive, D2 ag-2 inactive and D2 PAM-2 inactive.
For CCOC(=O)C1CCN(C(=O)CCc2nc3ccccc3[nH]2)CC1 the results were D2 PAM-1 inactive, D2 antagonist 61, D2 ag-1 inactive, D2 ag-2 inactive and D2 PAM-2 inactive.
Screening Nc1nnc(SCC(=O)NNC(=O)c2ccccc2)s1 returned D2 PAM-1 inactive, D2 antagonist 37, D2 ag-1 inactive, D2 ag-2 inactive and D2 PAM-2 inactive.
CCCN1C(=O)/C(=C/c2ccc(C)s2)NC1=S was read as D2 PAM-1 inactive, D2 antagonist 31.4, D2 ag-1 inactive, D2 ag-2 inactive and D2 PAM-2 inactive.
Cc1sc2nc(SCc3nc(-c4ccccc4)no3)n(-c3ccccc3)c(=O)c2c1C was read as D2 PAM-1 inactive, D2 antagonist inactive, D2 ag-1 inactive, D2 ag-2 inactive and D2 PAM-2 34.
COc1ccc(NC(=O)c2sc3nc(C)c(C(=O)Nc4ccc(C)cc4C)c(-c4cccs4)c3c2N)cc1 was read as D2 ag-1 inactive.
Screening COc1ccc(Cl)cc1NC(=O)c1ccccc1C returned D2 PAM-1 inactive, D2 antagonist 32.4, D2 ag-1 inactive, D2 ag-2 inactive and D2 PAM-2 inactive.
`Cc1ccn(CCSCC(=O)O)n1` gave D2 PAM-1 inactive, D2 antagonist inactive, D2 ag-1 inactive, D2 ag-2 inactive and D2 PAM-2 inactive.
`Cc1nn(C(=O)Cn2ccc([N+](=O)[O-])n2)c(C)c1Br` gave D2 PAM-1 inactive, D2 antagonist inactive, D2 ag-1 inactive, D2 ag-2 inactive and D2 PAM-2 31.
For CC(CC(=O)N1CCN(C(=O)c2ccccc2)CC1)c1ccccc1 (stereo unspecified) the results were D2 PAM-1 inactive, D2 antagonist 38, D2 ag-1 inactive, D2 ag-2 inactive and D2 PAM-2 inactive.
For Cc1ccc(NS(=O)(=O)c2ccc(-c3cc(C)no3)cc2)c(C)c1 the results were D2 ag-1 inactive and D2 PAM-2 inactive.
Screening CCN(CC(=O)Nc1cc(Cl)ccc1C)C(=O)COc1ccccc1F returned D2 PAM-1 inactive, D2 antagonist 39.9, D2 ag-1 inactive, D2 ag-2 inactive and D2 PAM-2 inactive.
`Cc1cc(C)n(CC(=O)Nc2cc(F)ccc2F)c(=O)c1C#N` gave D2 ag-1 inactive.
For C[C@@H](C(=O)NC1CCN(Cc2ccccc2)CC1)N1C(=O)N2CCc3c([nH]c4ccccc34)[C@@]2(C)C1=O the results were D2 PAM-1 inactive, D2 antagonist inactive, D2 ag-1 inactive, D2 ag-2 inactive and D2 PAM-2 inactive.
For O=C(CCCN1C(=O)c2cccnc2Oc2ccc(Cl)cc21)NCc1ccccc1F the results were D2 ag-1 inactive and D2 PAM-2 inactive.
For Fc1ccc(Nc2nc3nonc3nc2Nc2cccc(C(F)(F)F)c2)cc1 the results were D2 PAM-2 inactive.
For CCCCNC(=O)CC(NS(=O)(=O)c1ccc(C)cc1)c1ccco1 (stereo unspecified) the results were D2 PAM-1 inactive, D2 antagonist inactive, D2 ag-1 inactive, D2 ag-2 inactive and D2 PAM-2 inactive.
Clc1ncccc1-c1nc2ccccc2s1 was read as D2 PAM-1 inactive, D2 antagonist inactive, D2 ag-1 inactive, D2 ag-2 inactive and D2 PAM-2 66.
Screening COc1ccc(Cn2c(SCc3ccc(C(=O)NC(C)c4ccccc4)cc3)nc3cccnc32)cc1 (stereo unspecified) returned D2 ag-1 inactive and D2 PAM-2 inactive.
For O=C(NCCc1ccc(O)c(O)c1)C1COc2ccccc2O1 (stereo unspecified) the results were D2 PAM-1 inactive, D2 antagonist inactive, D2 ag-1 inactive, D2 ag-2 41.3 and D2 PAM-2 inactive.
Screening COc1ccc(C2C3=C(CC(C)(C)CC3=O)Nc3c2c(=O)n(C)c(=O)n3C)cc1OC (stereo unspecified) returned D2 PAM-1 inactive, D2 antagonist inactive, D2 ag-1 inactive, D2 ag-2 inactive and D2 PAM-2 inactive.
`CC(=O)Cn1c(CN2CCCCC2)nc2ccccc2c1=O` gave D2 PAM-1 inactive, D2 antagonist inactive, D2 ag-1 inactive, D2 ag-2 inactive and D2 PAM-2 inactive.
`CCc1c(C)sc(NC(=S)N2CC(C)OC(C)C2)c1C(=O)OC` (stereo unspecified) gave D2 PAM-1 68.0, D2 antagonist inactive, D2 ag-1 inactive, D2 ag-2 inactive and D2 PAM-2 inactive.
For Cc1cccc(NC(=S)NC2CC3CCC(C2)N3Cc2ccco2)c1 (stereo unspecified) the results were D2 PAM-1 inactive, D2 antagonist 39, D2 ag-1 inactive, D2 ag-2 inactive and D2 PAM-2 inactive.
`OC(CNCc1ccc(Cl)cc1)COc1ccccc1` (stereo unspecified) gave D2 PAM-1 inactive, D2 antagonist 49, D2 ag-1 inactive, D2 ag-2 inactive and D2 PAM-2 inactive.
O=C1COc2ccc(C(=O)COC(=O)c3ccc(Cl)cc3[N+](=O)[O-])cc2N1 was read as D2 PAM-1 51.6, D2 antagonist inactive, D2 ag-1 inactive, D2 ag-2 inconclusive and D2 PAM-2 inactive.
For O=c1c2c3c(sc2nnn1Cc1ccc(Br)cc1)CCCC3 the results were D2 ag-1 inactive and D2 PAM-2 inactive.
`COc1ccc(-n2ccn(CC(=O)NCCc3ccccc3)c(=O)c2=O)cc1OC` gave D2 ag-1 inactive and D2 PAM-2 inactive.
`Cc1cc(S(=O)(=O)N2CCN=C2c2ccccc2)c(Cl)cc1Cl` gave D2 PAM-1 inactive, D2 antagonist inactive, D2 ag-1 30, D2 ag-2 inactive and D2 PAM-2 inactive.
For CC(C)CCNC(=O)Nc1ccc2c(c1)N(Cc1ccccc1)C(=O)c1ccccc1S2 the results were D2 ag-1 inactive and D2 PAM-2 inactive.
For Cc1ccc(CN2CCC(c3cc(-c4cccs4)n[nH]3)CC2)cc1 the results were D2 PAM-1 inactive, D2 antagonist 69.9, D2 ag-1 inactive, D2 ag-2 inactive and D2 PAM-2 inactive.
For COc1ccc(-n2c(O)c(/C=N/NS(=O)(=O)c3ccc(C)cc3)c3ccccc3c2=O)cc1OC the results were D2 PAM-1 inactive, D2 antagonist inactive, D2 ag-1 inactive, D2 ag-2 inactive and D2 PAM-2 inactive.
`COC(=O)c1cc(-c2ccc(C)cc2)c2c(=O)n(C)c(=O)n(C)c2n1` gave D2 ag-1 inactive and D2 PAM-2 inactive.
For CC1CCN(CCCOc2ccc(Br)cc2Cl)CC1 the results were D2 PAM-1 inactive, D2 antagonist 46.8, D2 ag-1 inactive, D2 ag-2 inactive and D2 PAM-2 inactive.
